In PubChem BioAssay:
The source made the active and inactive calls.

What was measured:
[1] = binders of probe aFSTL3 on microarray, primary screen, stem cell growth factor project, biochemical, small-molecule microarray, fluorescence 635/667 (AID 1064); details: higher = more signal;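 further: measures binding of the biotinylated anti-FSTL3 antibody to printed compounds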
[2] = binders from COS7 lysate, DM2A8 probe, primary screen, torsin A project, cell lysate, small-molecule microarray, fluorescence 635/667 (AID 1065); details: higher = more signal, COS7 lysate expressing mutant human TOR1A
[3] = binders of probe aFGF2 on microarray, primary screen, stem cell growth factor project, biochemical, small-molecule microarray, fluorescence 635/667 (AID 1067); details: higher = more signal;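 further: measures binding of biotinylated aFGF2 protein to printed compounds on slides; z-score merges feature fluorescence and signal-to-noise across triplicate slides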
[4] = binders of probe aFGF10 on microarray, primary screen, stem cell growth factor project, biochemical, small-molecule microarray, fluorescence 635/667 (AID 1071); details: higher = more signal;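 further: score merges 667 nm spot intensity and signal to noise from triplicate slides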
[5] = molecular target: Neurogenic locus notch homolog protein 2 (Homo sapiens) (UniProt Q04721); assay: Notch2 binders on small-molecule microarrays, primary screen, biochemical, small-molecule microarray, 635 nm fluorescence, stem cell growth factors (AID 1073); details: Notch2 binding, higher = more signal
[6] = molecular target: Pro-neuregulin-1, membrane-bound isoform (Homo sapiens) (UniProt Q02297); assay: NRG1 binders on small-molecule microarrays, primary screen, psychiatric disease protein project, biochemical, small-molecule microarray, fluorescence 635/667 (AID 1075); details: NRG1 binding, 635 nm fluorescence, higher = more signal;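 further: score combines 667 nm spot fluorescence with signal to noise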
Pro-neuregulin-1, membrane-bound isoform (Homo sapiens), sequence (Q02297 whole entry, looked up, the tested form may be a part, canonical isoform): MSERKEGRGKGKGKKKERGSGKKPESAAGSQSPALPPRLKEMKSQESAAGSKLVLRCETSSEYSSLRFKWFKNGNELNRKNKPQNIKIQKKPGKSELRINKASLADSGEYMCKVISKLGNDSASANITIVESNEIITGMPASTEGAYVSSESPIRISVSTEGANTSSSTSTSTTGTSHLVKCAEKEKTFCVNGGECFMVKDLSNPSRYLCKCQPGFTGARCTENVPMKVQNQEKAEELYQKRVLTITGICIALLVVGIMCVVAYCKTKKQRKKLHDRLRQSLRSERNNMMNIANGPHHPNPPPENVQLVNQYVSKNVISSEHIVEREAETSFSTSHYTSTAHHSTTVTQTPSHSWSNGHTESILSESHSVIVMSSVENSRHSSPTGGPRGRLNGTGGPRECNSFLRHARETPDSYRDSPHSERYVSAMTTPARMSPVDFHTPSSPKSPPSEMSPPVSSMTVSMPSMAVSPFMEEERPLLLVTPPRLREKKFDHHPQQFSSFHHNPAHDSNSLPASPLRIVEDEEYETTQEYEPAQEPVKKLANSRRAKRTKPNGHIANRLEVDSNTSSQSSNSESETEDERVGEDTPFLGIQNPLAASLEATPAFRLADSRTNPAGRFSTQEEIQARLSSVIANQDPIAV

[7] = system: Neuregulin-1 EGF-like domain; assay: binders of neuregulin-1 EGF-like domain, primary screen, biochemical, small-molecule microarray, 635 nm fluorescence (AID 1081); details: small-molecule microarray binding, higher = more signal;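 further: binding of the protein to compounds printed on small-molecule microarray slides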
[8] = FRG1 promoter luciferase signal modulators, primary screen, FRG1 inhibition for FSHD, cell-based, C2C12 myotubes, firefly/Renilla luciferase, luminescence (AID 1084); details: higher = more signal, called active from +8 up or from −8 down
[9] = binders of probe aFST on microarray, primary screen, stem cell growth factor project, biochemical, small-molecule microarray, fluorescence 635/667 (AID 1086); details: higher = more signal;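 further: score merges 667 nm fluorescence with signal-to-noise of each printed compound spot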
[10] = binders of probe aHhip on microarray, primary screen, stem cell growth factor project, biochemical, small-molecule microarray, fluorescence 635/667 (AID 1087); details: higher = more signal;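 further: score merges spot fluorescence at 667nm with spot signal to noise ratio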
[11] = system: PRMT1 (protein arginine N-methyltransferase 1); assay: PRMT1 binders on small-molecule microarrays, primary screen, biochemical, small-molecule microarray, 635 nm fluorescence (AID 1088); details: small-molecule microarray binding, higher = more signal;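 further: binding of Prmt1 protein to compounds spotted on small-molecule microarray slides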
[12] = yeast growth modulation, basal conditions, primary screen, YJM789 clinical isolate, OD600, 24 h (AID 1089);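 further: growth of clinical yeast isolate S. cerevisiae YJM 789 seeded 1000 cells per well; test concentration not given here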; details: S. cerevisiae YJM789 growth, higher = more signal, called active from +8 up or from −8 down
[13] = fission yeast growth modulation, primary screen, strain 972, OD600, 24 h, no modulator (AID 1090);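 further: basal condition with compound alone and no growth modifier present; test concentration not given here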; details: S. pombe 972 growth, higher = more signal, called active from +8 up or from −8 down
[14] = S. cerevisiae growth modulation with rapamycin, primary screen, strain BY4716, OD600, 96 h (AID 1091); details: higher = more signal, called active from +8 up or from −8 down; further: test concentration not given here
[15] = molecular target: Torsin-1A-interacting protein 2 (Homo sapiens) (UniProt Q8NFQ8); assay: LULL1 binders on small-molecule microarray, primary screen, cell lysate, human LULL1 lysate, 635/667 nm fluorescence (AID 1092); details: hLULL1 lysate binding, 635 nm fluorescence, higher = more signal;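 further: probe is lysate of COS7 cells overexpressing human LULL1; score merges per-feature 667 nm fluorescence with signal-to-noise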
Torsin-1A-interacting protein 2 (Homo sapiens), sequence (Q8NFQ8 whole entry, looked up): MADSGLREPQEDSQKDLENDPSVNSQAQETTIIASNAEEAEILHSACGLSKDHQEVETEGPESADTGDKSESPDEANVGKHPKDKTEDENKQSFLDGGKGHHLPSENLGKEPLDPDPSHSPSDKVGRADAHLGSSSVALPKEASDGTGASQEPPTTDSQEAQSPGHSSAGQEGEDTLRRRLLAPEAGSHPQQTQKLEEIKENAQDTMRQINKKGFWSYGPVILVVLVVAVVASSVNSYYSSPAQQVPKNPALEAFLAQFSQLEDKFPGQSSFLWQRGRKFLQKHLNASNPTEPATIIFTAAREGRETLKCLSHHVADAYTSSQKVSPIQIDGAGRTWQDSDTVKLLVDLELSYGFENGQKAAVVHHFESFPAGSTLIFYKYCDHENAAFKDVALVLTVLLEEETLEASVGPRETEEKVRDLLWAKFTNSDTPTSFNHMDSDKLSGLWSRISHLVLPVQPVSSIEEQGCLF

[16] = E. coli growth modulation, two-sided OD650, primary screen, E. coli filamentation project, strain DRC41, 24 h (AID 1093); details: OD650, 24 h, higher = more signal, called active from +8 up or from −8 down;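 further: MC1000 strain lacking acrAB efflux and sulA so SOS filamentation is blocked; test concentration not given here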
[17] = small-molecule microarray binders of probe aLefty2, primary screen, biochemical, biotinylated probe, 635/667 nm fluorescence (AID 1094); details: higher = more signal;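 further: score merges spot fluorescence near 667 nm with spot signal-to-noise ratio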
[18] = system: Noggin (protein binding on small-molecule microarray); assay: Noggin binders on small-molecule microarray, primary screen, biochemical, 635/667 nm fluorescence (AID 1095); details: 635 nm fluorescence, higher = more signal;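 further: score merges 667 nm feature fluorescence with signal to noise over triplicate slides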
[19] = molecular target: Neurogenic locus notch homolog protein 3 (Homo sapiens) (UniProt Q9UM47); assay: NOTCH3 binders on small-molecule microarray, primary screen, biochemical, 635/667 nm fluorescence (AID 1096); details: NOTCH3 binding, 635 nm fluorescence, higher = more signal
Neurogenic locus notch homolog protein 3 (Homo sapiens), sequence (Q9UM47 whole entry, looked up): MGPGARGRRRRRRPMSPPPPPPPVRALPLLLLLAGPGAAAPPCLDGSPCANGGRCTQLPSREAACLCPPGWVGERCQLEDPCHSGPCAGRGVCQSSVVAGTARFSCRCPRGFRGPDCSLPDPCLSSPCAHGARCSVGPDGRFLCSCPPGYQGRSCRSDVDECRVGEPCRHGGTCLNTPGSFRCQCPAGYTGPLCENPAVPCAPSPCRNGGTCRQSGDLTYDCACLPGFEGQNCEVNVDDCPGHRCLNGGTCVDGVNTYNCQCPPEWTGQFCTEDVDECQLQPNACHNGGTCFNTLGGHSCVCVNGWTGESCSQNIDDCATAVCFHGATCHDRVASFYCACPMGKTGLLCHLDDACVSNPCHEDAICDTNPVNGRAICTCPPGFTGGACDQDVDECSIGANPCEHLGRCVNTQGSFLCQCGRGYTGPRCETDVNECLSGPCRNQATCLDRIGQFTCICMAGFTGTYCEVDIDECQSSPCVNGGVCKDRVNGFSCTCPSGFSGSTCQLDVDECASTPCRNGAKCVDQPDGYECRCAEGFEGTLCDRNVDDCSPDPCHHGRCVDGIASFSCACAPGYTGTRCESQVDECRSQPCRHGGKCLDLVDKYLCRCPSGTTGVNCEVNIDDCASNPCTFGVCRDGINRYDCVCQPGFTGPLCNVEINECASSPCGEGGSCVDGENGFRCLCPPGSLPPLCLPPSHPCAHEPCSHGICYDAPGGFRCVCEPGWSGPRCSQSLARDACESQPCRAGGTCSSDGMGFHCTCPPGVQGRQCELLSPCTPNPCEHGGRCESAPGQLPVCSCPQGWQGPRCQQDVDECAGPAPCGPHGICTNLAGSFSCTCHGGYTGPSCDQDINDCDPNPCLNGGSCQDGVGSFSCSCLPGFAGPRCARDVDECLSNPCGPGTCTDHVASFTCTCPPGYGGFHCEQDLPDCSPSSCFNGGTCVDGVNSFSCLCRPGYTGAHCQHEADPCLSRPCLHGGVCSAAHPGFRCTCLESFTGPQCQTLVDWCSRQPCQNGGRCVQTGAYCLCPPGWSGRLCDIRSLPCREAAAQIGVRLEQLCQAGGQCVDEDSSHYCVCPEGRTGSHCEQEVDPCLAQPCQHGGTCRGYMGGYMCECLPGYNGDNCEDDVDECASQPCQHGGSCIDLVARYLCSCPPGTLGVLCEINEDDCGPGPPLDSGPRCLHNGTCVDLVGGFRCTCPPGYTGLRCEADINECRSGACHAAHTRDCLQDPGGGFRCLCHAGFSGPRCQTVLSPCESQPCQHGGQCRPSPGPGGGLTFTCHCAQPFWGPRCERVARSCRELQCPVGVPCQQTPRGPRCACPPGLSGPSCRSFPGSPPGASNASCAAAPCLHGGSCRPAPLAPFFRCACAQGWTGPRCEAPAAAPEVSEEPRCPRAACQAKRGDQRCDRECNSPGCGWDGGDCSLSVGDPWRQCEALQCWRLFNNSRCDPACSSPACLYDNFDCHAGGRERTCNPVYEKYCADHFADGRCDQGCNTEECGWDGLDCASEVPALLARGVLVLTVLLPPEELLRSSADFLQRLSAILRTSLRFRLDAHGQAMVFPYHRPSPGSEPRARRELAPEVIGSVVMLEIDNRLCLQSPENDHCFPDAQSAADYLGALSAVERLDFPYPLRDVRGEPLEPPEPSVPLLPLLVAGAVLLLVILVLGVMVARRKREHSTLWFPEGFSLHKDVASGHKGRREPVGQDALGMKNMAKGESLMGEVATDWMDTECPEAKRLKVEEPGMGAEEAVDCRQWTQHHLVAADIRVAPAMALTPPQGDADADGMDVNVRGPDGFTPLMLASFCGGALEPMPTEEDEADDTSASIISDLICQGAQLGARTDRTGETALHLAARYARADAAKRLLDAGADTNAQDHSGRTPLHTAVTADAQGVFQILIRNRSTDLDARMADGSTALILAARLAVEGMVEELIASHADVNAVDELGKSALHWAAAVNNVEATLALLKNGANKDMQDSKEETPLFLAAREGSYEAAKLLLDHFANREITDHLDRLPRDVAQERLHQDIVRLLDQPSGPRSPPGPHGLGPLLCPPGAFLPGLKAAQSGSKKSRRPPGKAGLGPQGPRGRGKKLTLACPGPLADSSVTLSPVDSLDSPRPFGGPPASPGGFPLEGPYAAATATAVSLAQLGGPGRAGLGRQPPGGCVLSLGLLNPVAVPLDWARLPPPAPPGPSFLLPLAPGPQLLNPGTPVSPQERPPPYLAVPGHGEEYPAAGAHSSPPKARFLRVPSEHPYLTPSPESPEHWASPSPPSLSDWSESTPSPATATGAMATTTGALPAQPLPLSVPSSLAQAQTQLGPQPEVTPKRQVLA

[20] = small-molecule microarray binders of probe aEGFR, primary screen, biochemical, biotinylated probe, 635/667 nm fluorescence (AID 1097); details: higher = more signal;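 further: probe is a biotinylated anti-EGFR antibody binding compounds printed on slides; score combines fluorescence near 667 nm and signal to noise of each spot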

Row | SMILES | composite z-score [1] | composite z-score [2] | composite z-score [3] | composite z-score [4] | composite z-score [5] | composite z-score [6] | composite z-score [7] | z-score [8] | composite z-score [9] | composite z-score [10] | composite z-score [11] | z-score [12] | z-score [13] | z-score [14] | composite z-score [15] | z-score [16] | composite z-score [17] | composite z-score [18] | composite z-score [19] | composite z-score [20]
1 | CCOC(=O)C[C@H]1[C@H](OC(=O)c2ccc(C(=O)c3ccccc3)cc2)[C@@H](NC(=O)Cc2ccc(OC)cc2)c2cc(OCCCO)ccc2N1C(=O)c1ccccc1 | -0.045 | 0.135 | -0.107 | 0.172 | 0.227 | -0.104 | 0.676 | -0.587 (inactive) | 0.518 | -0.0994 | 0.139 | -0.12 (inactive) | 0.169 (inactive) | -0.378 (inactive) | 1.19 | -0.978 (inactive) | 0.0759 | 0.359 | -0.0979 | -0.0219
2 | COCCOC(=O)N1C(=O)[C@@]2(c3cc(C#CC4(O)CCCCCC4)ccc31)[C@H](c1ccc(O)cc1)N1[C@H](c3ccccc3)[C@H](c3ccccc3)OC(=O)[C@H]1[C@@H]2C(=O)NC[C@H](O)c1ccccc1 | -0.116 | 0.556 | -0.126 | 0.666 | 1.29 | 0.463 | 1.02 | 0.69 (inactive) | 0.538 | 0.176 | 1.55 | 0.0316 (inactive) | -0.312 (inactive) | 0.939 (inactive) | 1.18 | -0.639 (inactive) | 0.332 | 1.78 | 1.06 | 0.22
3 | C=C(C(=O)CC[C@@H](OC(C)=O)c1ccc(CO)o1)C(C)C | -0.0468 | -0.0472 | -0.08 | 0.114 | 0.17 | -0.116 | 0.0816 | 0.776 (inactive) | -0.105 | 0.0749 | 1.2 | -2.4 (inactive) | -0.357 (inactive) | -0.561 (inactive) | 0.288 | 0.331 (inactive) | -0.186 | 1.28 | 0.982 | -0.15
4 | COCCOC(=O)N1C(=O)[C@@]2(c3cc(C#Cc4ccc(OC)cc4)ccc31)[C@H](C(=O)Nc1nc3ccccc3s1)[C@H]1C(=O)O[C@H](c3ccccc3)[C@H](c3ccccc3)N1[C@@H]2c1ccc(O)cc1 | 0.0683 | -0.164 | 0.0289 | 0.445 | 1.06 | 1.19 | 1.22 | 2.65 (inactive) | 0.286 | 0.282 | 1.55 | 0.903 (inactive) | 0.842 (inactive) | 1.16 (inactive) | 2.74 | 1.57 (inactive) | -0.0071 | 1.55 | 1.08 | 0.213
5 | O=C1O[C@H](c2ccccc2)[C@H](c2ccccc2)N2[C@H]1[C@@H](C(=O)NC[C@H](O)c1ccccc1)[C@]1(C(=O)Nc3ccc(C#CCCO)cc31)[C@H]2c1ccc(OCCO)cc1 | 0.141 | 0.628 | 0.0521 | 0.984 | 0.782 | 1.23 | 1.23 | 1.59 (inactive) | 0.131 | -0.226 | 1.55 | 2.73 (inactive) | 1.62 (inactive) | 4.7 (inactive) | 2.08 | 0.301 (inactive) | -0.122 | 0.558 | 0.818 | -0.133
6 | CCCNC(=O)[C@@]1(c2ccc([N+](=O)[O-])cc2)CC(=O)N(C2CCCCC2)[C@@H]1c1ccc(CO)cc1 | -0.0597 | 0.256 | -0.0133 | 0.588 | 1.03 | 0.675 | 1.27 | -1.31 (inactive) | 0.565 | 0.113 | 1.57 | 1.3 (inactive) | -0.514 (inactive) | 1.11 (inactive) | 2.8 | 0.824 (inactive) | 0.0744 | 1.65 | 1.04 | -0.0729
7 | COC(=O)[C@@]1(Cc2ccccc2)[C@H]2c3cc(C(=O)N(C)C)n(CCN4CNCC4=O)c3C[C@H]2CN1C(=O)c1ccccc1 | 1.13 | 1.89 | 0.539 | 0.307 | -0.0763 | 1.71 | 1.22 | 0.37 (inactive) | 2 | 0.478 | 0.304 | 0.258 (inactive) | 0.707 (inactive) | 0.1 (inactive) | 1.42 | -0.0469 (inactive) | 0.96 | -0.652 | 0.0743 | 0.385
8 | CCOC(=O)C1=CC[C@@H](c2ccccc2C(F)(F)F)N(S(=O)(=O)c2ccc(C)cc2)[C@H]1c1ccc(C#N)cc1 | -0.0042 | 0.0813 | 0.0625 | 0.692 | 1.36 | 0.988 | 1.25 | 0.852 (inactive) | 1.11 | -0.0024 | 0.884 | -0.242 (inactive) | 1.2 (inactive) | 3.51 (inactive) | 2.56 | -0.156 (inactive) | -0.0099 | 0.292 | 1.03 | -0.0061
9 | COCCCNC(=O)[C@@]1(Cc2ccccc2N=[N+]=[N-])COC(c2ccc(OCCCO)cc2)=N1 | 0.846 | 0.0792 | 0.146 | 0.805 | 1 | 1.54 | 1.27 | 0.554 (inactive) | 0.734 | -0.274 | 1.43 | -0.0885 (inactive) | -1.52 (inactive) | 0.0734 (inactive) | 3.13 | 1.39 (inactive) | 0.219 | 0.0137 | 0.0417 | 0.507
10 | COC(=O)[C@@]1(Cc2ccccc2)[C@H]2c3cc(C(=O)N(C)C)n(Cc4c(CO)[nH]cc(C)c4=O)c3C[C@H]2CN1C(=O)c1ccccc1 | 0.268 | 0.311 | 0.206 | 0.528 | 1.53 | 1.49 | 1.38 | -0.325 (inactive) | 0.608 | 0.0456 | 0.0795 | 0.469 (inactive) | 1.51 (inactive) | 0.0018 (inactive) | 3.13 | -0.633 (inactive) | 0.163 | -0.38 | 0.447 | 0.0288
